# From PubChem BioAssay
# Where “and” joins values, the source holds several entries; their conditions need not be identical. Equal entries are not always repeated. For part of these data: Measured potencies and affinities stand elsewhere. A structure can be active in one record and inactive in another. Calls of active or inactive are those of the source. Unless noted, no rule for the calls is given here.
# Experiments:
# [1] = biological target: 6-phosphogluconate dehydrogenase, decarboxylating (Homo sapiens) (UniProt P52209); test: inhibition of human phosphogluconate dehydrogenase – biochemical, recombinant enzyme, NADPH absorbance, primary screen (AID 1159550;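 active = at least 20% inhibition of 6-phosphogluconate dehydrogenase activity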); conditions: recombinant 6PGD, NADPH absorbance 341 nm; at 10 µM; stronger effect = higher value
# [2] = EMT-state selective cytotoxicity in co-culture – imaging, PC-3E GFP, TEM4-18 mCherry, primary screen (AID 1345086;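 active = compounds killing one labelled cell type while sparing the other, by normalised counts and ratio limits, not self-fluorescent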;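 as to all read-outs here: cells exposed to compound for 72 h before imaging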;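 as to red/green cell ratio (normalised): normalised mesenchymal count divided by normalised epithelial count so high means epithelial killing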); conditions: PC-3E GFP / TEM4-18 mCherry co-culture, imaging cell counts, at 1 µM; for red/green cell ratio (normalised): actives lie on both sides
# [3] = system: Aerobactin synthetase IucA (Klebsiella pneumoniae hvKP1); test: IucA enzyme inhibition, primary screen, biochemical, Spectrum library (AID 1346200); conditions: malachite green pyrophosphate, A620, at 8 µM, stronger effect = lower value;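 also: 100% = wells without compound and 0% = wells lacking enzyme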
# [4] = blockers of polyQ-driven CASP3 activation – cell-based (AID 1583); conditions: polyglutamine-induced caspase-3 activation, cell assay; stronger effect = higher value;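 tested at 10 µM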
# [5] = yeast 75Q aggregation reduction – 75Q-TubU reporter (AID 1593); conditions: Yeast 75Q polyglutamine aggregation reporter
# [6] = restoration of touch response, mutant HTT neurons – whole organism, C. elegans mechanosensory neurons, N-terminal huntingtin (AID 1599); conditions: C. elegans polyQ-huntingtin mechanosensory neurons, stronger effect = higher value
# [7] = blockers of cytochrome c efflux from mitochondria – biochemical, purified mitochondria (AID 1603); conditions: stronger effect = lower value;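 also: mouse liver mitochondria challenged with calcium chloride; signal normalized to the plate average as 100%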
# [8] = polyglutamine aggregate formation blockers (AID 1604); conditions: polyglutamine-induced protein aggregation inhibition assay; stronger effect = higher value; tested at 2.5 µM
# [9] = glutamate transport activators, MN-1 cells, MN-1 cell line (AID 1612); conditions: MN-1 motor neuron cells, stronger effect = higher value;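 also: tested at 1 µM final; 0% = mean of DMSO vehicle wells on each plate; positive means more glutamate uptake than control and negative means less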
# [10] = GFP-Q80 aggregate reduction, neuronal-like cells, cell-based, NGF-treated PC12, GFPQ80 (AID 1614); conditions: PC12 NGF-treated GFP-polyQ80 inclusion reduction;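 also: lower means fewer inclusions and 0 means no inclusions at all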
# [11] = 75Q-TubH aggregate inhibition, S. cerevisiae, yeast (AID 1616); conditions: S. cerevisiae 75Q-TubH polyglutamine aggregation suppression; stronger effect = higher value
# [12] = compounds altering viability of human ES cells (AID 493140); conditions: human embryonic stem cell survival screen; stronger effect = higher value;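 also: cells exposed to compounds for four days before counting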
# [13] = P. berghei load reduction in hepatocytes – cell-based, HepG2, luciferase luminescence, HepG2 viability, primary screen (AID 624349; in the data active = parasite load remaining mostly below about 12%, no sharp cut-off; inactive = mostly above about 10%;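 also: 100% = mean of DMSO negative control wells on the same plate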); conditions: P. berghei liver stage in HepG2, luciferase luminescence, concentration not given here; parasite load remaining: stronger effect = lower value; viability: measured here: HepG2 viability without parasites
# [14] = viability loss with induced miR-34 in A549 – imaging, A549 dox-inducible miR-34, nuclei and caspase counts, primary screen (AID 1347080;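 active = compounds whose cell count with miR-34 switched on is under 0.7 times the count with it off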); conditions: A549 miR-34 inducible, Hoechst nuclei count, 48 h
# [15] = biological target: Mitogen-activated protein kinase 7 (Homo sapiens) (UniProt Q13164); test: Gal4-ERK5 driven luciferase induction – cell-based, HTS, primary screen (AID 1508626;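 active = luciferase signal above three times the same-plate solvent-only control wells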;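 also: luciferase driven by Gal4-ERK5 fusion binding five Gal4 sites before minimal TATA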); conditions: HeLa Gal4-ERK5 transactivation, 18 h, at 5 µM, stronger effect = higher value
# [16] = compounds altering circadian rhythm period length – cell-based, LOPAC library, luminescence reporter (AID 2774); conditions: circadian reporter cells, at 7 µM, actives lie on both sides;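 also: values are relative to mean of DMSO wells on each plate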
# [17] = system: Hepatitis C virus NS3 helicase; test: blockers of NS3h binding to ssDNA – biochemical, fluorescence polarization, LOPAC1280 library, primary screen (AID 687035; in the data active = inhibition above about 37%); conditions: Purified HCV NS3 helicase, Cy5-dT15 ssDNA binding fluorescence polarization; stronger effect = higher value; concentration not given here
# [18] = galactose survival enhancers in mitochondrial complex I cybrids – cell-based, galactose medium, ATP luminescence, primary screen (AID 1645843;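 active = z-score of at least 1.8 in each of two replicates, scored against plate mean and spread of sample wells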;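 also: positive z means more ATP and so rescue of galactose-driven cybrid death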); conditions: complex I mutant cybrid cells, 72 h, stronger effect = higher value
# [19] = biological target: NAD(+) hydrolase SARM1 (Homo sapiens) (UniProt Q6SZW1); test: blocking NAD cleavage by SARM1 SAM-TIR – cell lysate, NAD-Glo luminescence (AID 1508614;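 active = compound whose remaining NAD level is above about 45 nM, limit read from the data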;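 also: higher remaining NAD means stronger inhibition of SARM1 NADase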); conditions: SAM-TIR HEK293T lysate NADase, at 1 µM, stronger effect = higher value
# [20] = MELAS cybrid and Rieske KO viability enhancers – cell-based, MELAS cybrids, Rieske KO mouse fibroblasts, CellTiter-Glo, primary screen (AID 1508586;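 active = mean z-score across replicates of 1.96 or higher in either the MELAS or the Rieske mutant cell line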;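 also: z relative to plate mean and SD of compound and empty wells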); conditions: low glucose
# [21] = measured here: epithelial PC-3E GFP cell survival
# [22] = measured here: mesenchymal TEM4-18 mCherry cell survival
# [23] = measured here: relative caspase fold change +Dox/-Dox
# [24] = measured here: total cells with miR-34 induction, stronger effect = lower value
# [25] = measured here: total cells without miR-34 induction
# [26] = MELAS cybrid survival, CellTiter-Glo 48 h, stronger effect = higher value
# [27] = Rieske KO mouse fibroblast survival, CellTiter-Glo 72 h
# 6-phosphogluconate dehydrogenase, decarboxylating (Homo sapiens), sequence (P52209 whole entry, looked up): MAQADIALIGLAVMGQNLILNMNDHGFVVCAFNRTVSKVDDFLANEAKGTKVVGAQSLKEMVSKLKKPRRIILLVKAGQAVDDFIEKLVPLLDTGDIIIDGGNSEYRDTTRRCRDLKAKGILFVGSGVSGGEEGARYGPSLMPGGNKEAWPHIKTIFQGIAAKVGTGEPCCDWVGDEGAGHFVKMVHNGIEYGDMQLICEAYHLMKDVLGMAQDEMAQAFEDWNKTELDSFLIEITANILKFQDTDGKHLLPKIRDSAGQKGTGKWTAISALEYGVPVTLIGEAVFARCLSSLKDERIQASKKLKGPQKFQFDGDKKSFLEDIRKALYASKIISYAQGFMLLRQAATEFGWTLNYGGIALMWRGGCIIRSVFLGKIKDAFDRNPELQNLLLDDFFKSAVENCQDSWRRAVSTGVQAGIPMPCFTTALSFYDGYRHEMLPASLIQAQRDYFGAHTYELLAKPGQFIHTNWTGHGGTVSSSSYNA
# Mitogen-activated protein kinase 7 (Homo sapiens), sequence (Q13164 whole entry, looked up, the tested form may be a part): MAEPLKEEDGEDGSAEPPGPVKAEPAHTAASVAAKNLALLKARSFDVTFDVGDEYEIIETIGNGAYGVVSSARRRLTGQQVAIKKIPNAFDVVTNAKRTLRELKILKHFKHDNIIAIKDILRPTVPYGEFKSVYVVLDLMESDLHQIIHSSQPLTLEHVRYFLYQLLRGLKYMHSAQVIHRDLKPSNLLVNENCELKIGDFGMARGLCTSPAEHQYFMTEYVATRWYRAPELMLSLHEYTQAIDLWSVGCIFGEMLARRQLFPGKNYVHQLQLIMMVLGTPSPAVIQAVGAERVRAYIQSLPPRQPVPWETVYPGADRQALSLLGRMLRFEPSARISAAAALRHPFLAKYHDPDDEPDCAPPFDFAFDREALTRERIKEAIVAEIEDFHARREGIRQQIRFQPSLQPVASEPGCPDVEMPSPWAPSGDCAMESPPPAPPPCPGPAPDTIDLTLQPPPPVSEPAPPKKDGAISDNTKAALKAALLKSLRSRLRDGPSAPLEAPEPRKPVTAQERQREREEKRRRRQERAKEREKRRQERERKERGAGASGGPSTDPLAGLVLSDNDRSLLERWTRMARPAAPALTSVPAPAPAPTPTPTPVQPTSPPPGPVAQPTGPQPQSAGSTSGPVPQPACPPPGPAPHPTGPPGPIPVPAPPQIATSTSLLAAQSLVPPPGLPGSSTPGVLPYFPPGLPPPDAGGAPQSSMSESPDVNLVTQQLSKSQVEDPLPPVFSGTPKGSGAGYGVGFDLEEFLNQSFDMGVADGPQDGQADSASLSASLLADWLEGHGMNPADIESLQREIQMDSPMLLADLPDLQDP
# NAD(+) hydrolase SARM1 (Homo sapiens), sequence (Q6SZW1 whole entry, looked up): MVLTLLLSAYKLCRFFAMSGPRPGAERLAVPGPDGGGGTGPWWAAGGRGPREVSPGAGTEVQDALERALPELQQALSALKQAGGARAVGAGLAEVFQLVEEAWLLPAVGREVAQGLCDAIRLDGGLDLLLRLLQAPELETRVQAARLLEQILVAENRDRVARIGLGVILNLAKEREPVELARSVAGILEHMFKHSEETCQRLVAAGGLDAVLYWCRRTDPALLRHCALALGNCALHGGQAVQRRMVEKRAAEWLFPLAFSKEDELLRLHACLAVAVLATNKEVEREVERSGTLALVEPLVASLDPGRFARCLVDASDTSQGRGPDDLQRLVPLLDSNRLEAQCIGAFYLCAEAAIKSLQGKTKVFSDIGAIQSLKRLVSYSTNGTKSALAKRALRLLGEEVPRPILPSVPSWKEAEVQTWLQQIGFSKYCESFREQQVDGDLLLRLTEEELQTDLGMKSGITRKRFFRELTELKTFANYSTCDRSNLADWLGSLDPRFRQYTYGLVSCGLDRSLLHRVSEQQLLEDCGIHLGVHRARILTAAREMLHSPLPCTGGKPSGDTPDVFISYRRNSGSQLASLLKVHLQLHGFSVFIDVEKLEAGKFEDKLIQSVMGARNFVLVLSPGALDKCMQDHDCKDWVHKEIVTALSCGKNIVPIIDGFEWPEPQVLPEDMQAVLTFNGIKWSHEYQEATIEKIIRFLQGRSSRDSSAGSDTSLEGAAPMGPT
smiles,measurement,setting,value
COc1cc([C@@H]2c3cc4c(cc3[C@@H](O)C3COC(=O)C32)OCO4)cc(OC)c1O (stereo partly specified),inhibition,[1],4.81% (inactive)
same,red/green cell ratio (normalised),[2],1.06 (inactive)
same,normalised cell number,[2]; [21],0.29
same,normalised cell number,[2]; [22],0.31
same,activity remaining,[3],118% (inactive)
C[C@H]1CCCC(=O)CCC/C=C/c2cc(O)cc(O)c2C(=O)O1,inhibition,[1],15.7% (inactive)
same,red/green cell ratio (normalised),"[2]; counts scaled to control wells, 1 = unselective",1.02 (inactive)
same,normalised cell number,[2]; [21],1.02
same,normalised cell number,[2]; [22],1.04
same,activity remaining,[3],103% (inactive)
CC1=NCCc2c1[nH]c1cc(O)ccc21,inhibition,[4],-45.7%
same,score,[5],0.81
same,rescue above control,[6],0.94
same,cytochrome c release ratio,[7],0.72
same,inhibition of aggregation,[8],14.3%
same,glutamate uptake change,[9],13.4%
same,inclusion score,[10],2
same,aggregation suppression score,[11],1.24
same,survival,[12],17.3 (inactive)
same,parasite load remaining,[13],47.1% (inactive) and 63.7% (inactive) and 58.9% (inactive)
same,viability,[13],102% and 67.4% and 76.2%
same,inhibition,[1],-14.9% (inactive)
same,red/green cell ratio (normalised),[2],0.98 (inactive)
same,normalised cell number,[2]; [21],1.01
same,normalised cell number,[2]; [22],0.99
same,activity remaining,[3],98.9% (inactive)
same,fold change,"[14]; stronger effect = lower value, cell number ratio, induced over uninduced",0.845 (inactive)
same,fold change,[14]; [23],1.99
same,cell count,[14]; [24],8870
same,cell count,[14]; [25],10500
same,luciferase signal,[15],64 AU (inactive)
COC1=C[C@@H]2[C@@H]3Cc4ccc(OC)c(O)c4[C@]2(CCN3C)CC1=O,inhibition,[1],2.36% (inactive)
same,red/green cell ratio (normalised),[2],0.75 (inactive)
same,normalised cell number,[2]; [21],1.39
same,normalised cell number,[2]; [22],1.03
same,activity remaining,[3],94.1% (inactive)
same,luciferase signal,[15],72 AU (inactive)
OC1CCCCC1N1CCC(c2ccccc2)CC1 (stereo unspecified),inhibition,[4],-2.9%
same,score,[5],1.36
same,rescue above control,[6],12.8
same,cytochrome c release ratio,[7],1.15
same,inhibition of aggregation,[8],57.4%
same,glutamate uptake change,[9],-9.45%
same,inclusion score,[10],2
same,aggregation suppression score,[11],1.46
same,period change,[16],0.065 h (inactive)
same,survival,[12],2.42 (inactive)
same,parasite load remaining,[13],122% (inactive) and 70.2% (inactive)
same,viability,[13],88.2% and 106%
same,inhibition,[17],-4% (inactive)
same,inhibition,[1],1.03% (inactive)
same,red/green cell ratio (normalised),[2],0.98 (inactive)
same,normalised cell number,[2]; [21],1.07
same,normalised cell number,[2]; [22],1.05
same,activity remaining,[3],87.4% (inactive)
same,fold change,[14]; stronger effect = lower value,0.987 (inactive) and 1.03 (inactive) and 0.84 (inactive)
same,fold change,[14]; [23],1.87 and 1.57 and 4
same,cell count,[14]; [24],10100 and 9780 and 10400
same,cell count,[14]; [25],10200 and 9480 and 12300
same,luciferase signal,[15],60 AU (inactive)
same,z-score,[18],0.03 (inactive) and 0.65 (inactive)
O=[N+]([O-])c1cc([As](=O)(O)O)ccc1O,inhibition,[4],4.6%
same,score,[5],1.17
same,rescue above control,[6],-4.04
same,cytochrome c release ratio,[7],1.09
same,inhibition of aggregation,[8],3.7%
same,glutamate uptake change,[9],-17%
same,inclusion score,[10],1.5
same,aggregation suppression score,[11],1.08
same,survival,[12],4.83 (inactive)
same,parasite load remaining,[13],90.8% (inactive) and -0.22% (active) and 33.7% (inactive)
same,viability,[13],83.9% and 75.8% and 93.4%
same,inhibition,[1],11.3% (inactive)
same,red/green cell ratio (normalised),[2],1.34 (inactive)
same,normalised cell number,[2]; [21],0.89
same,normalised cell number,[2]; [22],1.19
same,activity remaining,[3],112% (inactive)
same,fold change,[14]; stronger effect = lower value,0.929 (inactive) and 0.938 (inactive)
same,fold change,[14]; [23],0.651 and 3.1
same,cell count,[14]; [24],8580 and 11200
same,cell count,[14]; [25],9240 and 11900
same,remaining NAD,[19],10 nM (inactive)
same,luciferase signal,[15],44 AU (inactive)
CC(N)Cc1ccc(O)cc1 (stereo unspecified),inhibition,[1],-0.0931% (inactive)
same,red/green cell ratio (normalised),[2],0.93 (inactive)
same,normalised cell number,[2]; [21],1.27
same,normalised cell number,[2]; [22],1.19
same,activity remaining,[3],111% (inactive)
same,remaining NAD,[19],10 nM (inactive)
O=C(O)CC[N+](=O)[O-],period change,[16],-0.005 h (inactive)
same,inhibition,[17],-3% (inactive)
same,inhibition,[1],-4.59% (inactive)
same,red/green cell ratio (normalised),[2],1.06 (inactive)
same,normalised cell number,[2]; [21],0.86
same,normalised cell number,[2]; [22],0.91
same,activity remaining,[3],105% (inactive)
same,fold change,[14]; stronger effect = lower value,1.06 (inactive)
same,fold change,[14]; [23],2.1
same,cell count,[14]; [24],10800
same,cell count,[14]; [25],10200
same,luciferase signal,[15],152 AU (inactive)
same,z-score,[18],-0.29 (inactive)
COc1cc2c(cc1OC)[C@@H]1C(=O)c3ccc(OC)c(CC=C(C)C)c3O[C@@H]1CO2,inhibition,[1],18.8% (inactive)
same,red/green cell ratio (normalised),[2],0.91 (inactive)
same,normalised cell number,[2]; [21],0.87
same,normalised cell number,[2]; [22],0.8
same,activity remaining,[3],109% (inactive)
same,luciferase signal,[15],68 AU (inactive)
COc1ccc2c(c1)[nH]c1c(C)nccc12,survival,[12],4.58 (inactive)
same,viability,[13],76.6% and 67.9% and 85.5%
same,inhibition,[1],-2.64% (inactive)
same,red/green cell ratio (normalised),[2],0.67 (inactive)
same,normalised cell number,[2]; [21],0.9
same,normalised cell number,[2]; [22],0.6
same,activity remaining,[3],104% (inactive)
same,fold change,[14]; stronger effect = lower value,0.845 (inactive) and 0.909 (inactive) and 0.923 (inactive)
same,fold change,[14]; [23],1.49 and 0.507 and 1.16
same,cell count,[14]; [24],4630 and 5110 and 4130
same,cell count,[14]; [25],5480 and 5630 and 4470
same,z-score,[20]; [26],0.384 (inactive)
same,z-score,[20]; [27],1.34
same,luciferase signal,[15],124 AU (inactive)
same,z-score,[18],-0.45 (inactive)
CN1C2CCC1CC(OC(c1ccccc1)c1ccccc1N)C2 (stereo unspecified),period change,[16],0.055 h (inactive)
same,inhibition,[17],-3% (inactive)
same,inhibition,[1],2.13% (inactive)
same,red/green cell ratio (normalised),[2],0.76 (inactive)
same,normalised cell number,[2]; [21],1.34
same,normalised cell number,[2]; [22],1.01
same,activity remaining,[3],118% (inactive)
same,fold change,[14]; stronger effect = lower value,1 (inactive)
same,fold change,[14]; [23],2.1
same,cell count,[14]; [24],9770
same,cell count,[14]; [25],9760
same,z-score,[18],-0.4 (inactive)
COc1ccc2c(c1O)-c1c(OC)c(OC)cc3c1[C@H](C2)N(C)CC3,survival,[12],5.58 (inactive)
same,parasite load remaining,[13],125% (inactive) and 105% (inactive) and 60.3% (inactive)
same,viability,[13],106% and 65% and 79.8%
same,inhibition,[1],3.42% (inactive)
same,red/green cell ratio (normalised),[2],1.1 (inactive)
same,normalised cell number,[2]; [21],0.99
same,normalised cell number,[2]; [22],1.09
same,activity remaining,[3],116% (inactive)
same,fold change,[14]; stronger effect = lower value,0.862 (inactive)
same,fold change,[14]; [23],1.06
same,cell count,[14]; [24],9380
same,cell count,[14]; [25],10900
same,luciferase signal,[15],72 AU (inactive)
CC[N+]1(C)CCCC(OC(=O)C(O)(c2ccccc2)c2ccccc2)C1 (stereo unspecified),inhibition,[4],-29.9%
same,score,[5],1.45
same,rescue above control,[6],-4.25
same,cytochrome c release ratio,[7],1.2
same,inhibition of aggregation,[8],91.6%
same,glutamate uptake change,[9],-17.4%
same,inclusion score,[10],2
same,aggregation suppression score,[11],1.25
same,survival,[12],2.83 (inactive)
same,parasite load remaining,[13],98.8% (inactive) and 137% (inactive)
same,viability,[13],99.5% and 99.4%
same,inhibition,[1],-2.23% (inactive)
same,red/green cell ratio (normalised),[2],0.98 (inactive)
same,normalised cell number,[2]; [21],1.12
same,normalised cell number,[2]; [22],1.1
same,activity remaining,[3],116% (inactive)
same,fold change,[14]; stronger effect = lower value,0.964 (inactive)
same,fold change,[14]; [23],1.14
same,cell count,[14]; [24],8700
same,cell count,[14]; [25],9020
same,z-score,[20]; [26],-0.637 (inactive)
same,z-score,[20]; [27],-0.323
same,luciferase signal,[15],84 AU (inactive)
